Our source for the Percent Effect values is ChEMBL document CHEMBL3988442, “University of Dundee, Small-Polar-MMV Screening Library” (2021).

Structures are written as SMILES.

The test addresses AMP-activated protein kinase, AMPK (Homo sapiens) (UniProt P54646+O43741+P54619+Q9UGJ0+Q9Y478+Q13131+Q9UGI9). As to the kind of experiment: AMP-dependent Kinase enzyme assay. An in vitro enzyme assay that detects ADP turnover that is directly proportional to AMPK activity. This uses naive AMPK that is activated during the assay with MK-8722. Further details: scale not given: direction of the effect not stated beside the values. The note with it: 30 µM. It is filed as functional.
With `COC(=O)c1ncccc1N1CCCC1`, the Percent Effect turned out to be 9.09%.
Take `Cc1cc(C(=O)N2CCNC(=O)C2)c(C)n1Cc1ccccn1`: the Percent Effect was -10.9%.
The result for `CCc1noc(C(C)N2CCCN(Cc3noc(C4CC4)n3)CC2)n1` (stereo not given) reads 0.0834%.
On to `CCOCCOC(C)C(=O)Nc1nccn1Cc1ccccc1` (stereo not given), for which the Percent Effect is -2.1%.
The result for `CS(=O)(=O)c1ccccc1NC(=O)N[C@@H]1c2ccccc2C[C@@H]1O` reads 6.87%.
The value for `COc1ccc(C)nc1NC(=O)Cc1c(C)nn(C)c1C` was 2.12%; that for `Cc1cc(C(F)F)nn1CC(=O)NCc1nccn1C` was 5.16%.
For the compound `COc1ccc(S(=O)(=O)NC(=O)C(C)OC)c(OC)c1` (stereo not given), the Percent Effect is -4.37%.
On to `Cn1cc(CN(C(=O)c2ccc(O)c(Cl)c2)C2CC2)cn1`, for which the Percent Effect came to 10.3%.
Consider `CCC(NC(=O)c1cnc(N(C)C)nc1C)c1ccncc1` (stereo not given), for which the Percent Effect came out at 0.963%.
On to `CS(=O)(=O)NCC1Cc2ccccc2O1` (stereo not given), for which the Percent Effect was -1.87%.
The value for `CN1CCC(N(CCc2ccccc2)C(=O)COCC2CCCO2)CC1` (stereo not given) was -4.31%.
The result for `O=C(CCc1nc(-c2cccnc2)no1)NCC1CCN(C2CC2)C1` (stereo not given) reads -2.6%; that for `N#CC1COCCN1C(=O)c1ccc2[nH]cnc2c1` (stereo not given), -8.21%.
Consider `CN1CCCC(c2cccc(-c3ccccc3F)n2)C1` (stereo not given), for which the Percent Effect is 16.2%.
The value for `Fc1ccccc1CN1CCC[C@@H](Cn2nnc(-c3cccs3)n2)C1` was 5.25%; that for `CSc1nccc(N2CCC3(CCCN(Cc4ccc(F)cc4)C3)C2)n1` (stereo not given) was 3.61%.
For `COc1c(C)cnc(CN2CCn3c(nnc3C(C)C)C2)c1C`, the Percent Effect was found to be 22%.
The result for `O=C(NCc1ccc(OCC2CC2)nc1)C1COc2ccccc2O1` (stereo not given) reads -1.03%.
As for `CCS(=O)(=O)CCCN1CCSCC1c1ccc(Cl)cc1` (stereo not given), the Percent Effect is -4.64%.
The value for `CC1(C)COCCN1C(=O)Cc1cc(Cl)c2c(c1)OCCO2` was 10.7%.
The result for `COc1cc(F)cc2sc(NC(=O)COCC3CCCO3)nc12` (stereo not given) reads 1.22%.
The value for `CC(c1ncc(-c2ccccc2)o1)N1CCN(C(=O)C(C)(C)C)CC1` (stereo not given) was 12.7%.
On to `COC(=O)C1CN(Cc2ccn(-c3ccc(F)cc3)n2)C[C@@H](C)O1` (stereo not given in full), for which the Percent Effect is -6.96%.
As to `Cc1ncc(C(=O)NCCOc2ccccc2F)c(C)n1`, the Percent Effect is -16.7%.
Consider `CC(Oc1ccc2c(c1)OCO2)C(=O)N1CCC(N2CCOCC2)CC1` (stereo not given), for which the Percent Effect was -2.63%.
For `CN(Cc1nc(N)nc(N(C)C)n1)Cc1cccc2ccccc12`, the Percent Effect is -3.23%.
The value for `COc1ccc(OCCNC(=O)CN(C)Cc2nnc(C)n2C)cc1` was 7.86%; that for `Fc1ccc(N2CCCN(c3ccc(Cn4ccnc4)cn3)CC2)cc1` was -3.34%; that for `O=C1CN(c2ccc(C(=O)N3CCc4ccccc43)cn2)CCN1` was 5.07%.
The value for `CCNC(=O)c1ccnc(N2CCCC(COc3ccccc3C)C2)c1` (stereo not given) was -0.143%.
For `O=C(NCC1CCS(=O)(=O)C1)N(Cc1ccncc1)C1CC1` (stereo not given), the Percent Effect was -5.47%.
The value for `CN(C)C(=O)N1CCCC(C(=O)N(C)Cc2cnc(N)nc2)C1` (stereo not given) was -2.52%.
Consider `C[C@@H]1CN(CC(=O)NCc2ccccn2)C[C@]1(C)O`, for which the Percent Effect was determined as 8.43%.
In the case of `CC(NCc1cnc(N2CCOCC2)s1)c1ccc(Cl)s1` (stereo not given), the Percent Effect was determined as 9.15%.
The value for `CN1CC2(CCN(CCCOCc3ccccc3)CC2)OC1=O` was 2.54%.
The result for `CN(C)c1nc2sc(C(=O)N3CCNC(=O)CC3)cc2s1` reads 0.0719%; that for `CCn1cc(CN(C)Cc2cnn(-c3ccc(F)cc3)c2)cn1`, 13.6%.
With `Clc1ccc(N2CCC(OCC3CCCCO3)CC2)nc1` (stereo not given), the Percent Effect came out at 3.4%.
As for `COc1ccsc1C(=O)NC1CCN(c2ccc(C#N)cc2)CC1`, the Percent Effect stood at 13.5%.
